# In the library only some 19% were active in any assay of this set; here they are far more common.
# DT40 TDP1 no CPT: qHTS for Inhibitors of human tyrosyl-DNA phosphodiesterase 1 (TDP1): qHTS in cells in absence of CPT | DT40 Tdp1-/- hTDP1 cells, no CPT, ATP luminescence, 48 h | Potency, µM (highest dose often 46.2 µM), inactives show at the highest dose activity change, negative = growth inhibition, hits mostly inhibitors | actives 15% (n = 420,000) | AID 686978, 2013; also: nearly all actives have a fitted effect of over 55% in size
#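 Luminescent ATP content (CellTiter-Glo) served as the growth readout. Knockout chicken DT40 cells expressing human TDP1 were exposed to compounds without camptothecin for a minimum 48 hr at 37 °C.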
# HT1080-NT tox: kills 2HG-producing HT-1080-NT fibrosarcoma cells; actives 1.6% (n = 360,000); AID 686970; HT-1080-NT fibrosarcoma viability, CellTiter-Glo ATP luminescence, 48 h; Potency, µM (doses to about 46.1 µM), inactives show at the top dose activity, negative = less viability, actives largely listed as cytotoxic;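 also: NT is the 2HG producing partner of a matched IDH1 knockdown line; 0% = DMSO-treated cells and -100% = media-only wells without cells; nearly all actives have a fitted effect of over 55% in size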
#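 HT-1080-NT; 750 cells/well; 5% FBS RPMI; 48 h compound, 37 degrees C; CellTiter-Glo luminescence; curve fitting and curve-class assignment.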
# DT40 TDP1 CPT: growth inhibition of DT40 Tdp1-/-;hTDP1 cells with camptothecin (screen for TDP1 inhibitors). chicken DT40 Tdp1-/-;hTDP1 cells + 20 nM CPT, ATP luminescence, 48 h. Potency, µM (top dose mostly 46.2 µM), for inactives: at the top dose activity change, negative = growth inhibition, hits mostly inhibitors. actives 12% (n = 420,000). AID 686979; also: nearly all actives have a fitted effect of over 55% in size
#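 Chicken DT40 Tdp1-/- cells complemented with human TDP1, 400 cells/well, exposed to compounds plus 20 nM camptothecin for at least 48 h at 37 C; viability read as ATP content by CellTiter-Glo luminescence.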
# KB-V1 MDR tox: kills drug-selected multidrug resistant KB-V1 cells; KB-V1 MDR cells viability, CellTiter-Glo, 72 h; Potency, µM (top dose mostly 46.1 µM), usual class: cytotoxic; actives 3.4% (n = 400,000); also: nearly all actives have a fitted effect of over 60% in size
#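 Cytotoxicity toward P-gp-expressing KB-V1 cells was determined as loss of CellTiter-Glo luminescence after 72 h at 37 degrees C. Compounds were tested in quantitative HTS format across a concentration range, with curves fitted to normalized data.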
# HT1080 IDH1KD tx: kills HT-1080 cells with IDH1 knockdown; actives 2% (n = 360,000); HT-1080 IDH1 knockdown viability, ATP luminescence, 48 h; Potency, µM (top dose mostly 46.1 µM), inactives show at the highest dose activity, negative = toxicity, actives largely listed as cytotoxic;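 also: 0% = DMSO wells and -100% = cell-free medium wells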
#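 Cytotoxicity counter-line: IDH1KD HT-1080, 48 h, CellTiter-Glo. Curves classed by r2, magnitude and activity.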
# KB-3-1 tox: kills parental KB-3-1 adenocarcinoma cells; KB-3-1 viability, CellTiter-Glo ATP luminescence, 72 h; Potency, µM (doses to about 46.1 µM), actives largely listed as cytotoxic; actives 1.4% (n = 400,000); also: nearly all actives have a fitted effect of over 60% in size
#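 Cytotoxicity measured as CellTiter-Glo luminescence after 72 h at 37 C. Compound titrations were pinned onto drug-naive KB-3-1 parental adenocarcinoma cells grown in DMEM with 10% FBS, and normalized data fitted to concentration-response curves.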
# * = called active by the depositor; i = inactive; ? = inconclusive; · = no result shown; ! = a repeat was not active; [ ] = remark or other dose. Calls follow the shape of the dose curve; as a rule, active = well fitted curve in the direction sought with a large enough effect; inconclusive = small, poorly fitted or top-dose-only effect, or another doubt; inactive = no such curve, though single readings can be large; an effect the other way counts as inactive or inconclusive. Unless noted, % is scaled to controls: 0 for no effect and ±100 for the full control effect; potency is read from the fitted curve at half-maximal effect.
SMILES,DT40 TDP1 no CPT,HT1080-NT tox,DT40 TDP1 CPT,KB-V1 MDR tox,HT1080 IDH1KD tx,KB-3-1 tox
CCc1ccccc1NC(=O)Cn1nc(-c2cc(C)ccc2C)c2c(c1=O)CCCC2,15µM*,·,?,i,·,i
COc1ccc(CN2CCN(S(=O)(=O)c3ccc(NC(C)=O)cc3)CC2)c(OC)c1OC,?,-4%,16µM*,i,-1%,?
Fc1ccc(Nc2nc(NCc3ccco3)nc3nccnc23)cc1,-29%,·,-25%,i,·,i
COc1ccc(NC(=O)CSc2nc3c(c(=O)n2-c2ccccc2OC)SCC3)cc1,?,12%,8%,i,-4%,i
COC1=CC(=O)C[C@@H](C)[C@]12Oc1c(Cl)c(OC)cc(OC)c1C2=O,17µM*,?,?,?,?,i
O=C(CNC(=O)C1CCCCC1)OC(C(=O)c1ccccc1)c1ccccc1 (stereo not given),·,·,·,i,·,i
CCN(CC)CCCNC(=O)c1cn(C)c2ccc(S(=O)(=O)N(C)C)cc2c1=O,-6%,-1%,2%,i,6%,i
O=S(=O)(c1ccc(F)cc1)n1ccc(-c2cccc(OCc3c(F)cccc3Cl)c2)n1,?,-6%,-3%,21µM*,-8%,?
Cn1c(Cn2nnc3ccccc32)nnc1SCC(=O)N1c2ccccc2Sc2ccccc21,16µM*,?,13µM*,16µM*,?,i
COC(=O)CCCCCNc1ccc(C(=O)OC)cc1N,3%,17%,-2%,i,14%,i
CCOC(=O)c1cnc2c(ccc3ccccc32)c1Nc1ccccc1O,?,·,21µM*,i,·,i
CCCCNC(=O)C1CCN(S(=O)(=O)c2cc(Br)cc3c2N(C(=O)CC)CC3)CC1,-23%,·,-3%,i,·,i
O=C(CC1C(=O)NCCN1Cc1ccccc1)NCCC1=CCCCC1 (stereo not given),-5%,-2%,-11%,?,-1%,i
Cc1ccc(CC(C)(O)CC(C)(O)Cc2ccc(C)cc2)cc1 (stereo not given),18µM*,-1%,21µM*,i,-10%,i
Cc1nc(NCCc2ccc(Cl)cc2)c2nnn(Cc3ccccc3)c2n1,0%,-1%,8%,i,8%,i
O=C(N/N=C/c1c[nH]c2ccccc12)c1cc(-c2ccccc2)n[nH]1,-9%,?,0%,i,?,i
CC(C)n1c(=N)c(C(=O)NC2CCCCC2)cc2c(=O)n3ccccc3nc21,0%,·,2%,?,·,i
O=C(Cn1cnc2c(cnn2-c2ccc(F)cc2)c1=O)N1CCN(c2ccccc2F)CC1,-29%,-5%,-20%,3.7µM*,-6%,i
O=C(O)c1ccc(N=C2c3ccccc3-c3ccccc32)cc1,19%,17%,9%,i,23%,i
CC(C)c1ccc(S(=O)(=O)N2CCN(C(=O)c3ccncc3)CC2)cc1,?,1%[9.24 µM],-28%,i,4%,i
Nc1ccn([C@H]2CC[C@@H](CO)O2)c(=O)n1,11µM*,15%,7.5µM*,i,-1%,i
CCc1ccc(-n2c(=O)c3c4c(sc3n(CC(=O)N3CCC(C)CC3)c2=O)CCC4)cc1,-5%,·,3%,i,·,i
O=S(=O)(NCc1ccccn1)c1ccccn1,3%,12%,5%,i,21%,i
COc1cc(CNC(C)(C)CO)cc(Br)c1OCc1ccc(Cl)cc1Cl,?,16µM*,?,18µM*,16µM*,?
C[C@H](NS(=O)(=O)c1ccccc1F)C(=O)OCC(=O)N1CCc2ccccc21,-1%,8%,-6%,i,17%,i
SMILES,DT40 TDP1 no CPT,HT1080-NT tox,DT40 TDP1 CPT,KB-V1 MDR tox,HT1080 IDH1KD tx,KB-3-1 tox
Cc1ccc2ncc(C(=O)c3ccc(C)c(C)c3)c(S(=O)(=O)c3ccc(F)cc3)c2c1,9.2µM*,·,8.2µM*,?,·,i
Cc1nc(N2CCOCC2)c2c(C(=O)Nc3cccc(C(F)(F)F)c3)c(C)oc2n1,-3%,·,-13%,·,·,·
CC1Cc2ccccc2N1C(=O)CSc1nncs1 (stereo not given),-8%,1%,-13%,i,1%,i
COc1cc(OC)c2c(-c3cccc(-c4ccc(OC(F)(F)F)cc4)c3)cc(=O)oc2c1,?,5%,?,i,5%,i
COc1cc(C2=N/C(=C\c3ccccc3)C(=O)O2)cc(OC)c1OC,-4%[9.04 µM],·,-21%[9.04 µM],·,·,·
Cc1ccc(F)c(S(=O)(=O)NC(=O)C2(C)CCN2C(=O)c2ccc(C(F)(F)F)nc2C)c1 (stereo not given),-27%,19%,0%,i,?,i
Cc1cccn2c(=O)c3cc(C(=O)O)n(C)c3nc12,-9%,-10%,-7%,i,-13%,i
O=C(/C=C/c1ccncc1)c1ccc(NC(=O)c2ccccc2F)cc1,2.9µM*,7.3µM*,4.1µM*,?,9.2µM*,?
Cc1ccc(-n2nnc(-c3nsc(NC(=O)c4cccc(Cl)c4)n3)c2C)cc1C,3.7µM*,·,5.8µM*,i,·,i
Cc1cccc(OCCCn2c(CCNC(=O)C3CCCCC3)nc3ccccc32)c1,12µM*,·,13µM*,·,·,·
Cc1ccc2scc(N3CCN(c4ccccc4)CC3)c(=O)c2c1,?,·,?,i,·,i
CN1CCN(c2ncnc3scc(-c4ccccc4Cl)c23)CC1,9.2µM*,-14%,?,i,-5%,i
Cc1cc(C)n(-c2ccc(C(=O)OCC(=O)NCc3ccc(F)cc3)cc2)n1,-3%,11%,13%,?,9%,i

# Compound activity (PubChem)
